This note sets out measurements from the supplement of paper PMC5407854, “Inhibitor of ppGalNAc-T3-mediated O-glycosylation blocks cancer cell invasiveness and lowers FGF23 levels” (eLife, 2017).

In all, about 1,700 compounds were measured (“T2 sensor activation Q score (MG/GFP ratio z-score vs DMSO controls)”: median about 0.3, highest 2% from about 1.9 on). The entries come from a sample that favours the highest values as a whole.

The subject of the assay is ppGalNAc-T2 sensor. As to the kind of experiment: T2 sensor activation Q score (MG/GFP ratio z-score vs DMSO controls) (SD units); higher = more sensor activation (inhibition of ppGalNAc-T2 glycosylation). Conditions: HEK293 sensor cells; 10 µM; 6 h. Here is the method: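 Cells were treated with compound at 10 uM for 6 h, then MG/GFP ratio was read by flow cytometry (10,000 cells per well, duplicate wells). Q = (R - R_neg)/SD_neg relative to DMSO vehicle controls; the signal rises when the glycosyltransferase is inhibited.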
For `CSc1nc(N)c(C(=O)Nc2ccc([N+](=O)[O-])cc2)s1`, the “T2 sensor activation Q score” value worked out at 0.05. On to `NC(N)=N/N=C\c1c(Cl)cccc1Cl`, for which the “T2 sensor activation Q score” value is 0.25. Next, `Cc1c(COC(=O)NC(C)C)c(COC(=O)NC(C)C)c2n1CS(=O)(=O)C2`: -0.4.

Take `N#Cc1nnn(-c2ccc(Cl)cc2)c1N`: the “T2 sensor activation Q score” value turned out to be 1.

Consider `N#CC1C(=O)NC(=O)C(C#N)C12CCCC(C(F)(F)F)C2` (configuration not stated), for which the “T2 sensor activation Q score” value came to 0.45. On to `Cc1ccc(S(=O)(=O)Oc2cc(N)c3c(n2)CCC3)cc1`, for which the “T2 sensor activation Q score” value amounted to 0.3. Take `CC[C@]1(O)C[C@H]2CN(CCc3c([nH]c4ccccc34)[C@@](C(=O)OC)(c3cc4c(cc3OC)N(C=O)[C@H]3[C@@](O)(C(=O)OC)[C@H](OC(C)=O)[C@]5(CC)C=CCN6CC[C@]43[C@@H]65)C2)C1`: the “T2 sensor activation Q score” value was 1.4. Consider `COc1ccc(C(=S)N2CCN(c3ccccc3C)CC2)cc1`, for which the “T2 sensor activation Q score” value is -0.85. Next, `Cc1cc(/C=C2\SC(=S)NC2=O)cc(C)c1O`: 0.35. Next, `O=C(O)/C=C/C(=O)N1Cc2cc3ccccc3nc2C1`: -0.3. Next, `CCC1(CC)C(=O)NC(=S)N=C1N`: 1.7; `CCCc1nc2c([nH]1)c(=O)n(C)c(=O)n2C`: 1.8. As to `O=C1CC(c2ccc(O)cc2)Oc2cc(O)cc(O)c21` (configuration not stated), the “T2 sensor activation Q score” value is 0.75. Take `CCCCCOc1ccc(N2C(=O)C(C)CNC2=S)cc1` (configuration not stated): the “T2 sensor activation Q score” value was 0.7. In the case of `CCCCOc1ccc(Nc2cc(Cl)ccc2C(=O)O)cn1`, the “T2 sensor activation Q score” value was found to be 1.2. For `S=c1nc[nH]c2c1ncn2C1CCCC1` the value was 1.4; for `CC(C)=NNc1ncnc2nc[nH]c12`, 1.25; for `Cn1c2c(sc1=O)CCC2`, -0.4. Next, `CC(=O)[C@H]1CC[C@H]2[C@@H]3CCC4=CC(=O)C=C[C@]4(C)[C@H]3C(=O)C[C@]12C`: 1.65; `CC(=O)Oc1c(C)c(OC(C)=O)c2c(c1C(C)=O)OC1CC(=O)C(C(C)=O)=C(O)C21C` (configuration not stated): -1.8; `COC(=O)c1ccc(Cn2cnc3c(Cl)ncnc32)cc1`: 1.6. With `Oc1ccc2ccccc2c1N=Nc1ccc(F)cc1`, the “T2 sensor activation Q score” value turned out to be 0.05. For the compound `O=C(O)c1cc(O)ccc1N=Nc1ccccc1`, the “T2 sensor activation Q score” value was 1.55. On to `Cc1cc(=O)n2[nH]c(-c3ccc(C(C)(C)C)cc3)cc2n1`, for which the “T2 sensor activation Q score” value was 0.15. Next, `Cc1cc(N)c2cc(NC(=O)C=Cc3ccccc3Cl)ccc2n1`: 1.5.

As to `C/C(=N/O)[C@H]1CC[C@H]2[C@@H]3CC[C@@H]4C/C(=N\O)CC[C@]4(C)[C@H]3[C@@](C)(O)C[C@]12C`, the “T2 sensor activation Q score” value turned out to be 0.5.

As for `Cc1cn(C2CC(O)C(CO)O2)c(=O)n(Cc2ccccc2)c1=O` (configuration not stated), the “T2 sensor activation Q score” value is 0.85. Next, `c1ccc(-c2nc(-c3ccccn3)nc(-c3ccccn3)n2)nc1`: -0.55; `CN(C)c1ccc2c(c1)Sc1cc(N(C)C)ccc1N2C(=O)c1ccccc1`: 2.55.

Consider `CN1C(=C=Cc2cc(I)c(O)c(I)c2)C(C)(C)c2ccccc21`, for which the “T2 sensor activation Q score” value came to 3.65. Consider `CCCCCCCCC(=O)c1c(OC)oc(C=O)cc1=O`, for which the “T2 sensor activation Q score” value was 0.5.

In the case of `C=C1SC(=Nc2c(C)cccc2Cl)N(C(=O)c2sc3ccccc3c2Cl)C12CCCCC2`, the “T2 sensor activation Q score” value is 1.1.

Take `Cc1c2oc3c(C)ccc(C(=O)N[C@@H]4C(=O)N[C@H](C(C)C)C(=O)N5CCC[C@H]5C(=O)N(C)CC(=O)N(C)[C@@H](C(C)C)C(=O)O[C@@H]4C)c3nc-2c(C(=O)N[C@@H]2C(=O)N[C@H](C(C)C)C(=O)N3CCC[C@H]3C(=O)N(C)CC(=O)N(C)[C@@H](C(C)C)C(=O)O[C@@H]2C)c(N)c1=O`: the “T2 sensor activation Q score” value is -1.15. Regarding `Nc1n[nH]c(-c2ccccc2)n1`, the “T2 sensor activation Q score” value was found to be 0.75.

For `CCOC(=O)C(C)c1c(C(=O)c2ccc(C)nc2)c2ccccc2n1C` (configuration not stated), the “T2 sensor activation Q score” value is 0.9. Next, `N#CCCCCN1CCCC1`: -0.65. Next, `CC1(C)c2ccccc2-c2nc3ccccc3cc2C1O` (configuration not stated): -0.95. For `CC(C)CCCCCCCCCCCCC(=O)NCC(=O)NC1C(C)OC(Nc2ncnc3nc[nH]c23)C(O)C1O` (configuration not stated) the value was 8.6; for `O=c1[nH]c(=S)c2ncn(-c3ccccc3)c2[nH]1`, -1.3; for `C/C=C1\NC(=O)[C@H]2CSSCC/C=C/[C@H](CC(=O)N[C@H](C(C)C)C(=O)N2)OC(=O)[C@H](C(C)C)NC1=O`, 3. As for `CN(C)c1ccc(C(c2ccc(N(C)C)cc2)c2ccc([N+](=O)[O-])cc2)cc1`, the “T2 sensor activation Q score” value was 0.55. Regarding `NC(=O)c1nnsc1-c1ccc(-c2snnc2C(N)=O)cc1`, the “T2 sensor activation Q score” value is 1.7. Take `COc1cc(NC(=O)CCl)ccc(=O)c1`: the “T2 sensor activation Q score” value was found to be 0.6. For `O=c1nc(Oc2ccccc2)nc2ncccn12` the value was 1.9; for `O=C1C=CC(=O)N1c1ccc(I)cc1Cl`, -0.45; for `Cc1ccc(S(=O)(=O)NC(=O)Nc2nccs2)cc1`, -1.2. Turning to `N#C/C(=C\c1c[nH]c2ccccc12)C(N)=O`, the “T2 sensor activation Q score” value was 0.8.

Take `CCOCc1cc(=O)[nH]c(SC)n1`: the “T2 sensor activation Q score” value is -0.05. In the case of `O=C1C2C3C=CC(CC3)C2S(=O)(=O)C2C3C=CC(CC3)C12` (configuration not stated), the “T2 sensor activation Q score” value was determined as 1.8.

In the case of `Clc1ccc2nc3ccccc3cc2c1`, the “T2 sensor activation Q score” value is 1.3. In the case of `Oc1ccc(Cc2ccccc2Cl)c(O)c1`, the “T2 sensor activation Q score” value was found to be 1.95. Regarding `O=[N+]([O-])c1cccc(/C=C/c2ccccn2)c1`, the “T2 sensor activation Q score” value was found to be -1.2. On to `Cc1cc2nc(-c3ccccn3)c(-c3ccccn3)nc2cc1C`, for which the “T2 sensor activation Q score” value came to 2.4. `O=C(/C=C/c1ccccc1)CC(c1ccccc1)N1CCOCC1` (configuration not stated): the “T2 sensor activation Q score” value stood at -0.6. Consider `O=c1cccc2cc(O)c(O)c(O)c2c1O`, for which the “T2 sensor activation Q score” value amounted to 2.35.

As for `Cc1cc(=O)oc2cc(OS(C)(=O)=O)ccc12`, the “T2 sensor activation Q score” value was 1.2. Next, `Nc1ccccc1C(=O)Nc1ccc(Cl)cc1Cl`: 0.45. Next, `Cc1cc(-n2cnc3c(=O)[nH]cnc32)ccc1N`: 1.35; `Cc1c(Cl)cccc1NC(=O)CC1Sc2ccccc2NC1=O` (configuration not stated): 2. Regarding `Cn1c(=O)c2c(nc(Cc3ccccc3)n2C)n(C)c1=O`, the “T2 sensor activation Q score” value is 1.35.

Regarding `N#Cc1c(N)nc(N)nc1Nc1ccc(Br)cc1`, the “T2 sensor activation Q score” value amounted to 1.15.

For the compound `O=[N+]([O-])c1cc(-c2cccnc2)n[nH]1`, the “T2 sensor activation Q score” value amounted to -0.35. As for `CC[C@]1(O)C[C@@H]2CN(CCc3c([nH]c4ccccc34)[C@@](C(=O)OC)(c3cc4c(cc3OC)N(C)[C@H]3[C@@](O)(C(=O)OC)[C@H](OC(C)=O)[C@]5(CC)C=CCN6CC[C@]43[C@@H]65)C2)C1`, the “T2 sensor activation Q score” value stood at 2.05. Consider `Nc1ccc(N=Nc2ccccc2)c2ccccc12`, for which the “T2 sensor activation Q score” value is -0.25.

On to `Oc1ccc(Cc2ccc(Cl)cc2)c(O)c1`, for which the “T2 sensor activation Q score” value was 1.3. For `Nc1nnc(-c2cccnc2)s1` the value was 0.6.

Consider `CCSc1nc(O)cc(=O)[nH]1`, for which the “T2 sensor activation Q score” value was -0.9.

Regarding `NC(=O)c1ccccc1OCC(=O)Nc1ccc(Cl)c(Cl)c1`, the “T2 sensor activation Q score” value is 0.1. Next, `COc1ccc2c(c1)CCCN2C(N)=Nc1ccc(Cl)cc1`: 1.25.

With `Cc1ccc(NC(=O)NNC(=O)CSC2CCc3ccccc32)c(C)c1` (configuration not stated), the “T2 sensor activation Q score” value was found to be -1.2. For `NC(=S)N/N=C\c1cc(-c2cccc(N)c2)ccn1` the value was 0.

For `CSC1=NC=C(C#N)C2=NC(c3ccc(Cl)cc3)NN12` (configuration not stated), the “T2 sensor activation Q score” value came to 2.45.
